Marburg entry inh = Marburg virus entry inhibition | Marburg virus pseudotyped entry inhibition, cell reporter | Potency, µM (highest dose often 37.8 µM), without a hit: at the top dose activity change, negative = inhibition, most hits filed as inhibitors | AID 540276 | 1.8% of 300,000 active; calls by dose curve; tested in HEK293 cells; further: potency means the concentration at half of the fitted maximal effect; on the % scale 0 is the no-effect control and ±100 the full control effect
Lassa entry inh = inhibitors of Lassa virus binding or cell entry; Lassa virus pseudotype entry inhibition, cell reporter; Potency, µM (highest dose often 37.9 µM), for the others: at the top dose activity change, negative = inhibition, hits mostly inhibitors; 1.2% of 300,000 active; AID 540256; calls by dose curve; tested in HEK293 cells; further: potency means the concentration at half of the fitted maximal effect; on the % scale 0 is the no-effect control and ±100 the full control effect; nearly all actives have a fitted effect of over 50% in size
HCV inhibitor = blocks hepatitis C virus; 3.4% of 340,000 active; Huh7.5.1 HCVcc-Cre infection, luciferase reporter, 44 h; Potency, µM (top dose mostly 41.8 µM), for the others: at the top dose activity change, negative = inhibition, actives largely listed as inhibitors; active means well fitted inhibition curve with a large enough effect; inconclusive means small, poorly fitted or top-dose-only effect, or another doubt; inactive means no such curve, though single readings can be large or run the other way; further: potency means the concentration at half of the fitted maximal effect; on the % scale 0 is the no-effect control and ±100 the full control effect
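HCVcc-Cre virus at an moi near 0.5 was added right after compound to cells cultured 4 h from seeding (1,000 cells/well). Luciferase activity was determined 44 h later, 15 min after substrate addition at RT.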
FMDV inh = antivirals against foot and mouth disease virus. 1.2% of 410,000 active. FMDV antiviral cell-based qHTS. Potency, µM (titrated, usually from 57.9 µM), without a hit: top-dose activity change, negative = inhibition, usual class: inhibitors; calls by dose curve; tested in HEK293T cells; further: read-out not given here; potency means the concentration at half of the fitted maximal effect; on the % scale 0 is the no-effect control and ±100 the full control effect; nearly all actives have a fitted effect of over 45% in size
HCMV inh = inhibitors of human cytomegalovirus; HFF cells, HCMV-luciferase reporter, 72 h; active compounds read low; activity change, negative = inhibition, % at 57.5 µM; 4.5% of 410,000 active; AID 1259415; in the data active means activity change below about -60%; inconclusive means no clear call, values can overlap the other calls; inactive means above about -39%; further: on the % scale 0 is the no-effect control and ±100 the full control effect
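Steps: HFFs plated, 16 h 37C; compounds added; HCMV-luciferase added to MOI 1 PFU/cell; 72 h 37C; OneGlo reagent, 5 min room temperature; luminescence read, normalized to controls.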
SARS PLP yeast = SARS-CoV PLP inhibition in yeast; S. cerevisiae expressing SARS-CoV PLpro, growth rescue; Potency, µM (titrated, usually from 32.9 µM), without a hit: top-dose activity, positive = growth rescue, hits mostly activators; 0.19% of 330,000 active; AID 485353; calls by dose curve; further: potency means the concentration at half of the fitted maximal effect; 0% is about no effect; nearly all actives have a fitted effect of over 55% in size
An asterisk follows results filed as active; ? = inconclusive; . = no result given; [ ] = another dose, or the depositor's remark. Rows were chosen to be rich in hits. Some 8% of all compounds tested hit in one or more screens of this group.

SMILES	Marburg entry inh	Lassa entry inh	HCV inhibitor	FMDV inh	HCMV inh	SARS PLP yeast
COC(=O)[C@]12CCCCC=C1N(Cc1ccco1)C(=O)[C@H](CC(=O)NCCc1ccccc1OC)C2	.	.	.	-13%	15	.
CCOCCCNC(=S)N1CCN(c2nc(-c3ccc(F)cc3)cs2)CC1	.	.	11µM*	?	-85*	1%
CCC(CC)C(=O)c1c[nH]c(C(=O)NCc2ccccc2OC)c1	.	.	-21%	40µM*	2	1%
NS(=O)(=O)c1ccc(N2N=C(c3ccccc3)CC2c2ccccc2Br)cc1 (stereo unspecified)	.	.	-40%	-27%	-12	-30%
COc1ccc(C(=O)c2cc([N+](=O)[O-])ccc2N2CCCC2)cc1	?	?	?	?	29	-12%
COc1ccc2c(c1)C(=O)[C@H](OC(=O)N[C@H]1CCCc3ccccc31)[C@@H](c1ccc(OC)c(Br)c1)O2	-26%[14.2 µM]	.	.	.	.	.
COc1ccc(/C=N/N=C2/NC(=O)C(CC(=O)O)S2)cc1OCc1ccc(Cl)cc1Cl (stereo unspecified)	1.1µM*	-4%	24%	-15%	-35	26%
COc1cc(=O)n2c(c1C(=O)NCc1nonc1C)CCN(C(=O)c1cccc(C)c1C)CC2	.	.	.	-2%	.	.
Cc1nn(-c2ccccc2)c(N)c1Sc1ccc([N+](=O)[O-])cc1	-12%	3%	-24%	32µM*	-28	-95%
O=c1c(F)cn(C2CCCO2)c(=O)n1Cc1ccc(Cl)cc1 (stereo unspecified)	-6%	13%	14%	-17%	3	0%
CCc1ccc(N2C(=O)c3sc4nnc(-c5ccccc5)c(=O)n4c3C2=O)cc1	0%	-1%	-16%	0%	-77*	-3%
CCOc1ccc(CCNC(=O)c2c(C)oc3ncn(CC(C)C)c(=O)c23)cc1	.	9%[46.1 µM]	.	-9%	0	.
Cc1oc2ccc(O)cc2c1C(=O)c1ccc([N+](=O)[O-])cc1	-10%	-11%	-7%	35µM*	-16	-58%
CCN(CC)CCNC(=O)c1ccc(NC(=O)c2ccc(Cl)c(S(=O)(=O)N3CCCCCC3)c2)cc1	?	10%	14µM*	-29%	-60*	0%
COc1ccccc1CN1CCOc2ccc(CN3CCC(Oc4cccnc4)CC3)cc2C1	.	.	.	-10%	.	.
COc1cccc(/C=N/N2CCN(c3ccc(Cl)cc3)CC2)c1OC	.	.	?	?	-69*	0%
Nc1c(N(Cc2ccccc2)C(=O)COc2ccc([N+](=O)[O-])cc2)c(=O)[nH]c(=O)n1Cc1ccccc1	.	.	?	-17%	-97*	.
COc1cccc(CNn2c(-c3cccc(C)c3)nc3ccccc3c2=O)c1	?	18µM*	?	.	-73*	-18%
Cc1ccc(C2C=C(c3ccccc3)Nc3nc(N4C(=O)CCC4=O)nn32)cc1 (stereo unspecified)	14%[46.1 µM]	-5%	-3%	1%	-62*	1%
COc1cc(/C=C(\C#N)c2nc3ccc(C)cc3[nH]2)ccc1OCc1ccc(C)cc1	.	?	.	0%	3	.
CN1C(=O)/C(=C/c2cccn2-c2ccc3ccccc3c2)C(=O)NC1=S	?	?	1%	28µM*	-105*	-12%
COCCOC(=O)c1[nH]c2c(c1C)C(=O)CC(c1ccco1)C2 (stereo unspecified)	.	.	?	?	-67*	-7%
CC(C)CNC(=O)C(C)(C)n1cc(NC(=O)COCc2ccccc2)cn1	.	.	.	.	4	.
CCc1nc2ccccc2nc1N1CCN(S(=O)(=O)c2ccccc2)CC1	?	?	5%	?	-68*	-1%
Cc1nn(Cc2ccc(Cl)c(Cl)c2)c(C)c1NC(=O)c1cc(CC(C)C)on1	.	.	11µM*	?	-31	-2%
SMILES	Marburg entry inh	Lassa entry inh	HCV inhibitor	FMDV inh	HCMV inh	SARS PLP yeast
N=c1c(C(=O)NCc2ccccc2)cc2c(=O)n3ccccc3nc2n1Cc1ccco1	11µM*	-27%	7.9µM*	-28%	26	4%
COc1ccc(NC(=O)CN2CCCN(S(=O)(=O)c3ccc(Br)cc3)CC2)c(OC)c1	-16%[46.1 µM]	-14%[46.1 µM]	.	?	-12	.
COCC(=O)Nc1cc(C(=O)NC2Cc3ccccc3C2)cc2nc(-c3cccnc3)n(C)c12	.	.	.	4%	.	.
COCc1cc(N2CCOCC2)nc(-c2ccccc2)n1	10µM*	9%	?	-22%	10	1%
CC(C)(C)c1nnc(NS(=O)(=O)c2ccc([N+](=O)[O-])cc2)s1	.	.	15%	5%	-12	5%
CCN1C(=O)c2ccccc2S(=O)c2ccc(C(=O)NCc3ccc(C(F)(F)F)cc3)cc21 (stereo unspecified)	.	.	.	.	5	.
CC1CCCC(NC(=O)COC(=O)c2ccc(N(C)C)cc2)C1C (stereo unspecified)	-1%	?	2.8µM*	-3%	4	0%
O=C(NN=Cc1ccc(N(CCCl)CCCl)cc1)C(=O)c1c[nH]c2ccccc12	4.5µM*	6.3µM*	?	2%	-21	.
COc1cc(OC)c(N(C)S(=O)(=O)c2cccc(C(=O)OCC(=O)N(C)Cc3ccccc3)c2)cc1Cl	.	.	11µM*	-3%	-63*	.
CCc1nc(NCC2CCCO2)c2oc3ccccc3c2n1 (stereo unspecified)	2%	6%	?	0%	-84*	3%
CC[C@@H](C)[C@@H](N)C1=N[C@H](C(=O)N[C@@H](CC(C)C)C(=O)N[C@@H](CCC(=O)O)C(=O)N[C@@H](C(=O)N[C@@H]2CCCCNC(=O)[C@@H](CC(N)=O)NC(=O)[C@@H](CC(=O)O)NC(=O)[C@@H](Cc3cnc[nH]3)NC(=O)[C@@H](Cc3ccccc3)NC(=O)[C@@H]([C@H](C)CC)NC(=O)[C@@H](CCCN)NC2=O)[C@@H](C)CC)CS1	.	.	.	-8%	.	.
Cc1ccc2nc(SCC(=O)NCc3ccccc3)nc(=O)n2c1	-2%[46.1 µM]	13%	13%	-3%	-40	2%
CS(=O)(=O)N1CCC2(CCCN(c3ccccn3)C2)CC1	.	.	.	-11%	.	.
O=C(c1ccc(COc2ccc3c(c2)CCC3)o1)N1CCN(c2ccccc2)CC1	19%	?	-27%	.	26	.
COc1ccccc1N1CCN(c2nnc(-c3ccc(F)cc3)c3ccccc23)CC1	2%	-3%	9%	20µM*	5	-7%
CCN(C(=O)Cn1nc(Cc2ccncc2)c2ccccc2c1=O)c1cccc(Cl)c1	-29%[46.1 µM]	-11%[46.1 µM]	.	0%	-35	.
Cc1ccc(Cl)cc1N1CCN(C(=O)c2cccn2-c2nnc(N3CCCCC3)s2)CC1	.	?	.	-18%	0	.
O=c1c2ccccc2ncn1-c1ccc(Cl)cc1Cl	.	.	-19%	-21%	-21	0%
CN(Cc1ccccc1)S(=O)(=O)c1cc(Br)cc2c1N(C(=O)C1CC1)CC2	-30%[46.1 µM]	?	.	3%	-71*	.

Screening data as filed in PubChem.
